Data: PubChem BioAssay (NCI)
This is part of a sample that, as a whole, favours compounds with a hit. Of some 79,000 tested, about 15% had one in any assay. Unmarked numbers belong to inactive results. Activity calls are given as the source filed them. Rule as the data show it: active = growth inhibition above about 70%; inactive = the rest.

Legend:
[1] = NCI Yeast Anticancer Drug Screen. Data for the rad50 strain (AID 155);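 also: 0% = growth of vehicle-only cultures of the same strain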; conditions: S. cerevisiae rad50 strain growth inhibition; at 50.0 µM; active compounds read high
In short: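 A DNA repair-deficient yeast mutant serves as the test organism; compound-induced growth inhibition is calculated against vehicle-treated cells.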

[2] = NCI Yeast Anticancer Drug Screen. Data for the mec2-1 strain (AID 157); conditions: S. cerevisiae mec2-1 strain, at 50.0 µM, active compounds read high
In short: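 Compounds were applied to mec2-1 yeast cells. Their growth was then compared with that of vehicle-treated cultures to give growth inhibition.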

[3] = NCI Yeast Anticancer Drug Screen. Data for the sgs1 mgt1 strain (AID 161);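 also: 0% = growth of cultures given vehicle only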; conditions: S. cerevisiae sgs1 mgt1 strain, at 50.0 µM, active compounds read high
In short: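 Growth of a repair-deficient yeast mutant was monitored after compound treatment and expressed as inhibition relative to vehicle-treated cultures.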

[4] = NCI Yeast Anticancer Drug Screen. Data for the cln2 rad14 strain (AID 165);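 also: 0% = growth equal to vehicle treated cultures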; conditions: S. cerevisiae cln2 rad14 strain, at 50.0 µM, active compounds read high
In short: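 Strain: cln2 rad14 yeast, altered in cell cycle control and DNA damage repair. Read-out: growth inhibition vs vehicle.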

[5] = NCI Yeast Anticancer Drug Screen. Data for the bub3 strain (AID 167); conditions: S. cerevisiae bub3 mutant strain, at 50.0 µM, active compounds read high
In short: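 Inhibition values come from growth of compound-treated mutant yeast normalised to vehicle-treated controls.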

[6] = NCI Yeast Anticancer Drug Screen. Data for the mlh1 rad18 strain (AID 175); conditions: S. cerevisiae mlh1 rad18 strain growth inhibition; at 50.0 µM; active compounds read high
In short: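 A repair-deficient yeast strain is exposed to test compound, and growth is scored relative to vehicle-treated controls.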

SMILES | growth inhibition [1] | growth inhibition [2] | growth inhibition [3] | growth inhibition [4] | growth inhibition [5] | growth inhibition [6]
CCC(C)n1c(C)nc2cc(C(F)(F)F)cc(N)c21 (configuration not stated) | 20.7% | 18.4% | 8.4% | -31.2% | 11.6% | 15.2%
CCOC(=O)/C=C/C(=O)NNS(=O)(=O)CCC(N)C(=O)O (configuration not stated) | -6.65% | 13.4% | 0.5% | 2.8% | 6.8% | 0.45%
COC(=O)C1C(C(=O)OC)C(C(=O)OC)C1C(=O)OC (configuration not stated) | 1.6% | -0.35% | -0.45% | 9.5% | 1.4% | 26.9%
Cc1occc1C(=S)Nc1ccc(Cl)c(C(=O)OC2CCCC2)c1 | 40.1% | 21.2% | 35% | 60.5% | 46.4% | 29.6%
O=C(NC(=O)C1CCC(=O)N1Cc1ccccc1)NC1CCC(=O)N1Cc1ccccc1 (configuration not stated) | 3.35% | 3.1% | -26.1% | 1.8% | 0.85% | 17.2%
CC1(C)CC(=O)C(C(c2ccc3c(c2)CCC3)C2C(=O)CC(C)(C)CC2=O)C(=O)C1 | -18.1% | -27.9% | -31.1% | 23.9% | -26.3% | -21.4%
COc1ccc(OC)c(-c2cc(C(=O)O)c3cc4ccccc4cc3n2)c1 | 5.85% | 6.05% | -32.8% | -69% | -52.8% | 17.2%
Cc1cc(O)c([N+](=O)[O-])cc1C | -8.05% | -1.85% | -15.2% | -1.75% | 3.75% | -3.55%
c1csc(-c2sc(-c3ccsc3)cc2Cc2ccsc2)c1 | -23.1% | -20.1% | -32.9% | -14.4% | -26.6% | -23.3%
Cc1cccc(Nc2nnc(Nc3cccc(C)n3)c3ccccc23)n1 | -2.15% | -4.5% | -2.75% | -4.25% | -3.8% | 4%
COC(=O)c1cc(=O)n(C)[nH]1 | -0.55% | 4.7% | 0.75% | -58.2% | 6.65% | -1.05%
CCCCCCCCCCCCOc1ccc(C(C)(C)C)cc1 | -12.2% | -12.8% | -22.1% | 7.85% | -36.8% | -11.7%
CC(C(=O)c1ccc(Cl)cc1)C1=NC2NN(c3ccccc3)C(=O)C2=C1C(C)C(=O)c1ccc(Cl)cc1 (configuration not stated) | 10.5% | -12.3% | 6% | -0.3% | 1.8% | 3.25%
CS(=O)(=O)N(CCC#N)c1ccc(/C=N/NC(=O)CC(=O)Nc2cccc(Cl)c2)cc1 | -6.75% | 18.1% | 10.7% | 19.6% | -6.15% | 8.65%
[Cl][Ce]([Cl])[Cl] | 28.1% | 14.2% | 24.9% | 16.4% | 24.1% | 15.6%
CCCCCCCCNC(=O)/C(=C\c1ccc(/C=C(/NC(=O)c2ccccc2)C(=O)NCCCCCCCC)cc1)NC(=O)c1ccccc1 | -14% | -23.4% | -20.4% | 11.7% | -17.9% | -4%
CCCCNC(=O)c1c(Cl)c(Cl)c(Cl)c(Cl)c1C(=O)O | 37.3% | 17.1% | 4.85% | 17.5% | 16.5% | 28.2%
CCC1COS(=O)(=O)CS(=O)(=O)O1 (configuration not stated) | -27.6% | -16.2% | -3.35% | -40.9% | 11.8% | 3.1%
CC1=C(C)Cc2c(-c3ccccc3)oc(-c3ccccc3)c2C1 | -13.3% | -12.4% | 0.7% | 25.8% | -7.95% | -16.4%

SMILES | growth inhibition [1] | growth inhibition [2] | growth inhibition [3] | growth inhibition [4] | growth inhibition [5] | growth inhibition [6]
O=[N+]([O-])c1cc2no[n+]([O-])c2cc1N1CCOCC1 | 98.8% (active) | 99.3% (active) | 99.2% (active) | 98.4% (active) | 99% (active) | 99.2% (active)
CCOC(=O)N1CCNCCN(C(=O)OCC)CCNCC1 | -3.95% | 2.3% | -4.3% | 0.7% | -4.5% | 24.1%
OCCNNCCO | 13.3% | 1.05% | -14.7% | -8.85% | 15.1% | 1.9%
COCOC(C)=O | -9.1% | -6.4% | 3.7% | 0.5% | -12.4% | 1.4%
C=C1C(c2ccccc2)C(c2ccccc2)=C(C)C(c2ccccc2)=CN1C(=O)c1ccccc1 (configuration not stated) | -3.05% | 8.7% | -9.2% | 23.2% | -4.7% | 15.2%
CC/C(C)=N/C(=O)NN | -20.1% | 8.75% | -16.2% | 19.3% | 35.5% | 20.3%
CSc1c(C#N)c(N)n2c1C(=O)N(c1ccccc1)C2=S | -52.7% | 25.6% | -26.9% | 20.1% | 26.1% | -4.8%
OC(c1cc(C(F)(F)F)nc2c(Cl)cc(Cl)cc12)C1CCCCN1 (configuration not stated) | 7.2% | -22.4% | -5% | -3.4% | 8.75% | 22.9%
COc1cc2c3c(c1OC)C1(C=CC(=O)C=C1)CC3NCC2 (configuration not stated) | -45.9% | -4.8% | -8.5% | -10.1% | -18.9% | -45.6%
O=C1CCC(N2C(=O)C3C4CCC(O4)C3C2=O)C(=O)O1 (configuration not stated) | 12.9% | 3% | 13.9% | 13.8% | 13.8% | 7.85%
C=CCOC(=O)CC=C | -8.7% | -3.1% | 4.75% | 6.7% | -11.4% | 5.3%
CCc1ccccc1NC(=O)C1=C(C)NC(C)=C(C(=O)Nc2ccccc2CC)C1c1ccc(NC(C)=O)cc1 | -11.1% | 19.8% | 3.25% | 13.6% | 11.4% | -4.25%
O=C(O)C(C(=O)O)C(c1cccc([N+](=O)[O-])c1)C(c1ccccc1)[N+](=O)[O-] (configuration not stated) | 52.5% | 18.2% | 45.5% | 12.2% | 22.2% | 37.7%
Oc1ccc(C(c2ccc(O)cc2)c2ccc(O)cc2)cc1 | 2.1% | 3.9% | 29.9% | 19.1% | 22.1% | -18.2%
CC(I)CNc1ccc(C(=O)O)c(O)c1 (configuration not stated) | 3.7% | -4.9% | 6.15% | 1% | 11.6% | -11.9%
CSc1ncc(CO)c(NC(C)(C)C)n1 | 2.65% | 5.7% | 0.55% | -19.8% | -0.75% | 10.5%
Cc1ncc([N+](=O)[O-])n1CCNCCCCn1ccnc1[N+](=O)[O-] | -28.4% | -21.6% | -6.15% | -23.7% | -52.3% | -17.9%
CCOC(=O)C(C(O)c1ccc([N+](=O)[O-])cc1)P(=O)(OCC)OCC (configuration not stated) | 24.3% | -16.4% | -4.7% | 5.25% | -10.9% | -20.2%
